Data from PubChem BioAssay (EPA / NIEHS).
Where “and” joins values, the source holds several entries; their conditions need not be identical. Equal entries are not always repeated. The source holds several records for some structures; these can differ, active in one and inactive in another. Calls of active or inactive are those of the source. How the source made its calls: active means hit-call score of the fitted dose curve at least 0.9, where 1 is the maximum; inactive means score below 0.9.

Assays:
[1] = BSK_hDFCGF_SRB: Viability Assessment in the BioMAP Diversity Plus: hDFCGF Assay (AID 2283061); conditions: primary human foreskin fibroblasts;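 further: cells exposed to compound for 24 h before the read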
Outline: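 Cells were dosed with test chemical, cultured 24 h, fixed with 10% TCA, then stained with 0.1% SRB and read at 560 nm. The fibroblasts were human foreskin primary cells, and DMSO served as baseline.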

[2] = read-out: TIMP metallopeptidase inhibitor 1 (TIMP1), TIMP1 (gene 7076); assay: BSK_hDFCGF_TIMP1: BioMAP Diversity Plus: hDFCGF Assay for TIMP metallopeptidase inhibitor 1 (TIMP1) Biomarker Activity (AID 2283062); conditions: primary human foreskin fibroblasts; actives raise or lower the signal
Outline: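 Fibroblasts from human foreskin are treated with test chemical and harvested at 24 h. TIMP-1 is quantified by ELISA, and gain or loss of signal is scored against DMSO.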

[3] = read-out: Matrix Metallopeptidase 1 (MMP1), MMP1 (gene 4312); assay: BSK_hDFCGF_MMP1: BioMAP Diversity Plus: hDFCGF Assay for Matrix Metallopeptidase 1 (MMP1) Biomarker Activity (AID 2283064); conditions: primary human foreskin fibroblasts; actives raise or lower the signal
Outline: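 Human foreskin fibroblasts exposed to chemical for 24 h; MMP1 detected by ELISA, with DMSO as baseline for bidirectional fitting.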

[4] = read-out: Vascular cell adhesion molecule 1 (VCAM1), VCAM1 (gene 7412); assay: BSK_hDFCGF_VCAM1: BioMAP Diversity Plus: hDFCGF Assay for Vascular cell adhesion molecule 1 (VCAM1) Biomarker Activity (AID 2283065); conditions: primary human foreskin fibroblasts; actives raise or lower the signal;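 on AC50: VCAM-1 protein level quantified by ELISA after 24 h chemical exposure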
Outline: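 Cells are dosed, cultured for 24 h, then VCAM-1 is quantified by ELISA; signal increases and decreases are both fitted relative to DMSO.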

[5] = read-out: Plasminogen activator inhibitor-1 (PAI1), SERPINE1 (gene 5054); assay: BSK_hDFCGF_PAI1: BioMAP Diversity Plus: hDFCGF Assay for Plasminogen activator inhibitor-1 (PAI1) Biomarker Activity (AID 2283066); conditions: primary human foreskin fibroblasts; actives raise or lower the signal
Outline: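 PAI-1 levels in human dermal foreskin fibroblasts were quantified by ELISA 24 h after dosing, with gain or loss analysed against DMSO. Overt cytotoxicity was checked by sulforhodamine B total-protein staining in parallel cultures.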

[6] = read-out: Intercellular Adhesion Molecule 1 (ICAM1), ICAM1 (gene 3383); assay: BSK_KF3CT_ICAM1: BioMAP Diversity Plus: KF3CT Assay for Intercellular Adhesion Molecule 1 (ICAM1) Biomarker Activity (AID 2283067); conditions: primary human keratinocytes with fibroblasts; actives raise or lower the signal
Outline: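 Dose the keratinocyte/fibroblast co-culture, wait 24 h, measure ICAM-1 by ELISA, then fit increases or decreases against DMSO. Cytotoxicity is checked in parallel cultures by SRB total-protein staining.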

[7] = read-out: Interferon-gamma inducible Protein 10 (IP10), CXCL10 (gene 3627); assay: BSK_KF3CT_IP10: BioMAP Diversity Plus: KF3CT Assay for Interferon-gamma inducible Protein 10 (IP10) Biomarker Activity (AID 2283068); conditions: primary human keratinocytes with fibroblasts; actives raise or lower the signal
Outline: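 Human keratinocyte plus foreskin fibroblast primary co-culture exposed to test chemical for 24 h; IP-10 measured by ELISA. Concentration-response fitted bidirectionally against DMSO control as baseline.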

[8] = BSK_KF3CT_SRB: Viability Assessment in the BioMAP Diversity Plus: KF3CT Assay (AID 2283069); conditions: primary human keratinocytes with fibroblasts;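 further: fitted for both signal gain and loss against DMSO baseline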
Outline: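 Overt cytotoxicity is assessed as total protein by sulforhodamine B staining in parallel human skin co-cultures at 24 h after dosing. DMSO serves as negative control and baseline.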

[9] = read-out: Interleukin-1 alpha (IL1a), IL1A (gene 3552); assay: BSK_KF3CT_IL1a: BioMAP Diversity Plus: KF3CT Assay for Interleukin-1 alpha (IL1a) Biomarker Activity (AID 2283070); conditions: primary human keratinocytes with fibroblasts; actives raise or lower the signal
Outline: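 Readout is IL-1a level by ELISA, compared bidirectionally with DMSO as baseline. Cells: human keratinocytes co-cultured with foreskin fibroblasts, harvested 24 h post-dose.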

[10] = read-out: C-C motif chemokine 2 (Homo sapiens) (UniProt P13500); assay: BSK_KF3CT_MCP1: BioMAP Diversity Plus: KF3CT Assay for Monocyte Chemoattractant Protein 1 (MCP1/CCL2) Biomarker Activity (AID 2283073); conditions: primary human keratinocytes with fibroblasts; actives raise or lower the signal
Outline: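 Keratinocytes and foreskin fibroblasts were co-cultured, dosed with chemical, and sampled 24 h later. MCP-1 was quantified by ELISA, and the endpoint was analyzed with bidirectional fitting using DMSO as negative control.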

[11] = read-out: Matrix Metallopeptidase 9 (MMP9), MMP9 (gene 4318); assay: BSK_KF3CT_MMP9: BioMAP Diversity Plus: KF3CT Assay for Matrix Metallopeptidase 9 (MMP9) Biomarker Activity (AID 2283074); conditions: primary human keratinocytes with fibroblasts; actives raise or lower the signal
Outline: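 Values come from bidirectional fitting relative to DMSO of MMP-9 levels, which were measured by ELISA. Measurements were taken 24 h after chemical dosing of a keratinocyte and foreskin fibroblast co-culture.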

[12] = read-out: urokinase plasminogen activator (uPA), PLAU (gene 5328); assay: BSK_KF3CT_uPA: BioMAP Diversity Plus: KF3CT Assay for urokinase plasminogen activator (uPA) Biomarker Activity (AID 2283075); conditions: primary human keratinocytes with fibroblasts; actives raise or lower the signal
Outline: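 Values derive from bidirectional fitting against DMSO controls. Keratinocyte/foreskin fibroblast co-cultures received chemical; 24 h later uPA was detected by ELISA, with SRB total-protein staining in parallel wells for overt cytotoxicity.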

CD40, CD40 (gene 958) = assay: BSK_LPS_CD40: BioMAP Diversity Plus: LPS Assay for CD40 Biomarker Activity (AID 2283076); conditions: primary human HUVEC with PBMC; actives raise or lower the signal
Outline: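 CD40 signal, measured by ELISA, is fitted in both directions relative to DMSO vehicle. The system is an LPS-driven human vascular primary co-culture of endothelial cells and PBMC, sampled 24 h after compound addition.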

[13] = read-out: E-selectin (Homo sapiens) (UniProt P16581); assay: BSK_LPS_Eselectin: BioMAP Diversity Plus: LPS Assay for Eselectin Biomarker Activity (AID 2283077); conditions: primary human HUVEC with PBMC; actives raise or lower the signal
Outline: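 Signal of E-selectin, detected by ELISA, served as the endpoint; cells were umbilical vein endothelium with PBMC, read 24 h after treatment. DMSO defined baseline, and both increases and decreases were fitted.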

[14] = read-out: Interleukin-8 (IL8), CXCL8 (gene 3576); assay: BSK_LPS_IL8: BioMAP Diversity Plus: LPS Assay for Interleukin-8 (IL8) Biomarker Activity (AID 2283078); conditions: primary human HUVEC with PBMC; actives raise or lower the signal
Outline: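 Endothelial cells and PBMC from human donors are co-cultured, treated with chemicals and LPS, then assayed for IL-8 by ELISA after 24 h. Parallel SRB staining (0.1% SRB after 10% TCA fixation, 560 nm) flags cytotoxicity.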

[15] = BSK_LPS_SRB: Viability Assessment in the BioMAP Diversity Plus: LPS Assay (AID 2283079); conditions: primary human HUVEC with PBMC;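 further: total protein by sulforhodamine B absorbance as a cytotoxicity measure; measured one day after compound addition; fitted in both directions against DMSO so loss or gain of signal counts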
Outline: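 Overt cytotoxicity was gauged by sulforhodamine B total-protein staining in a primary human vascular endothelial and mononuclear cell co-culture 24 h post-dosing. Activity was fitted in both directions relative to DMSO.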

[16] = read-out: Monokine induced gamma interferon (MIG), CXCL9 (gene 4283); assay: BSK_hDFCGF_MIG: BioMAP Diversity Plus: hDFCGF Assay for Monokine induced gamma interferon (MIG) Biomarker Activity (AID 2283063); conditions: primary human foreskin fibroblasts; actives raise or lower the signal
Outline: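 MIG signal, determined by ELISA, reflects 24 h chemical exposure of human skin primary fibroblasts. DMSO serves as negative control and baseline.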

[17] = read-out: TIMP metallopeptidase inhibitor 2 (TIMP2), TIMP2 (gene 7077); assay: BSK_KF3CT_TIMP2: BioMAP Diversity Plus: KF3CT Assay for TIMP metallopeptidase inhibitor 2 (TIMP2) Biomarker Activity (AID 2283071); conditions: primary human keratinocytes with fibroblasts; actives raise or lower the signal
Outline: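 TIMP-2 measured by ELISA at 24 h in human keratinocyte/fibroblast primary co-cultures exposed to chemicals. Both increases and decreases were fitted against DMSO. Parallel cultures were stained with SRB for total protein as an overt-cytotoxicity check.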

[18] = read-out: Interleukin-1 alpha (IL1a), IL1A (gene 3552); assay: BSK_LPS_IL1a: BioMAP Diversity Plus: LPS Assay for Interleukin-1 alpha (IL1a) Biomarker Activity (AID 2283080); conditions: primary human HUVEC with PBMC; actives raise or lower the signal
Outline: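 Measured: IL-1 alpha via ELISA at 24 h in LPS-activated human umbilical vein endothelium–PBMC co-culture. Baseline: DMSO, bidirectional fitting.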

Measured: AC50

E-selectin (Homo sapiens), sequence (P16581 whole entry, looked up): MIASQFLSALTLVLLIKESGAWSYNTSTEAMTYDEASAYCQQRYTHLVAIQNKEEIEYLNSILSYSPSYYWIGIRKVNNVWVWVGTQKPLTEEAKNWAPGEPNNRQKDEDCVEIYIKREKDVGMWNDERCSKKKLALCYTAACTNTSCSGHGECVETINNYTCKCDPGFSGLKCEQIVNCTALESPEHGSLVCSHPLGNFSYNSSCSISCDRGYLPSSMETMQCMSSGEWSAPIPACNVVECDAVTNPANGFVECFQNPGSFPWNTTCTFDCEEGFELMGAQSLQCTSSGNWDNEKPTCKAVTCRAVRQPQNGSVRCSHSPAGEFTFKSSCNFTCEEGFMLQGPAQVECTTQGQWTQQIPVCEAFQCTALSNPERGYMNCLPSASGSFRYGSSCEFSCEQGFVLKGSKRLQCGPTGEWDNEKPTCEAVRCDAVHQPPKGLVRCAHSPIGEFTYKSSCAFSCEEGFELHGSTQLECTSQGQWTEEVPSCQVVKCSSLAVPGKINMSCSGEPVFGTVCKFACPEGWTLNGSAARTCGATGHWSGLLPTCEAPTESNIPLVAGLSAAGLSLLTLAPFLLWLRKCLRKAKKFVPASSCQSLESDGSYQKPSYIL

CCOC(=O)CN[C@@H](C(=O)N1CC[C@H]1C(=O)NCc1ccc(/C(N)=N/O)cc1)C1CCCCC1
not listed: [16] | [17] | [18]
inactive: all other assays above

CCC(C)c1ccccc1O (stereo not drawn)
not listed: [7] | [17] | [18]
inactive: all other assays above

OCC(F)(F)C(F)(F)C(F)(F)C(F)(F)C(F)(F)C(F)(F)C(F)(F)C(F)(F)C(F)(F)C(F)(F)C(F)(F)F
active: [4] 0.189 µM | [18] 186 nM and 202 nM
inactive: [1] | [2] | [3] | [4] | [5] | [6] | [9] | [17] | [10] | [11] | [12] | CD40, CD40 (gene 958) | [13] | [14] | [15]

COc1cccc(O)c1
not listed: [8] | [16] | [17] | [18]
inactive: all other assays above

CC(=O)Nc1ccc(O)cc1
not listed: [8] | [16]
inactive: all other assays above

O=C(O)CCC(F)(F)C(F)(F)C(F)(F)C(F)(F)C(F)(F)C(F)(F)F
inactive: [1] | [2] | [16] | [3] | [4] | [5] | [6] | [7] | [9] | [10] | [11] | [12] | CD40, CD40 (gene 958) | [13] | [15]
active: CD40, CD40 (gene 958) 15.6 µM | [14] 30 µM and 51.1 µM and 38.9 µM
